From PubChem BioAssay come the findings set out here.

The nature of assay [1]: optical density shifts of acrAB sulA E. coli – strain DRC41, OD650, 48 h, E. coli filamentation inducer project, primary screen (AID 1152).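 Note: E. coli MC1000 strain DRC41 lacking acrAB efflux pump and sulA.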 Particulars: higher = more signal, called active from +8 up or from −8 down.
The nature of assay [2]: probe aLefty1 binding on compound microarray – biochemical, small-molecule microarray, 635/667 nm fluorescence, primary screen (AID 1153).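 Note: score merges spot fluorescence with signal-to-noise ratio from the scanned slide images.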 Particulars: higher = more signal.
Assay [3] in a line: plasmodial surface anion channel blockers, osmotic lysis – cell-based, P. falciparum Indochina, OD700, 1 h, primary screen (AID 1154). Particulars: P. falciparum Indochina infected RBC osmotic lysis, higher = more signal, called active from +8 up or from −8 down.
The nature of assay [4]: plasmodial surface anion channel blockers, osmotic lysis – cell-based, P. falciparum Indochina, OD700, 2 h, primary screen (AID 1155).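 Note: lysis reports solute entry through the parasite surface anion channel PSAC.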 Particulars: P. falciparum Indochina infected erythrocytes, higher = more signal, called active from +8 up or from −8 down.
The nature of assay [5]: changes in parasitized red cell lysis, either direction – P. falciparum Indochina, OD700, 3 h, PSAC antagonist project, primary screen (AID 1156). Particulars: P. falciparum-infected erythrocytes, osmotic lysis, higher = more signal, called active from +8 up or from −8 down.
Assay [6] in a line: plasmodial surface anion channel blockers, osmotic lysis – cell-based, P. falciparum Indochina, OD700, 18 h, primary screen (AID 1157). Particulars: P. falciparum Indochina infected erythrocytes, osmotic lysis OD700, 18 h; higher = more signal, called active from +8 up or from −8 down.
A short description of assay [7]: S6 kinase pathway phospho-S6 level changes – cell-based, A549, cytoblot, luminescence, serum-stimulated, primary screen (AID 1158).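 Note: serum-stimulated A549 lung adenocarcinoma cells; signal is phosphorylated S6 detected by cytoblot immunostaining with HRP secondary.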 Particulars: 5 h, higher = more signal.
The target in assay [8] is NADPH oxidase 2 (Homo sapiens) (UniProt P04839). In words: compounds shifting NOX2 Amplex Red fluorescence – cell-based, HEK293-NOX2, PMA-stimulated, NOX inhibitor project, primary screen (AID 1159). Note: test concentration not given here. Particulars: 45 min, higher = more signal, called active from +8 up or from −8 down.
Assay [9] deals with NADPH oxidase 4 (Homo sapiens) (UniProt Q9NPH5). In words: compounds shifting NOX4 Amplex Red fluorescence – cell-based, HEK293-NOX4, tetracycline-induced, NOX inhibitor project, primary screen (AID 1160). Particulars: HEK293-NOX4, Amplex Red H2O2 fluorescence, 45 min; higher = more signal, called active from +8 up or from −8 down.
Assay [10] deals with NADPH oxidase 5 (Homo sapiens) (UniProt Q96PH1). In words: compounds shifting NOX5 Amplex Red fluorescence – cell-based, HEK293-NOX5, NOX inhibitor project, primary screen (AID 1161). Particulars: HEK293-NOX5, ionomycin, 45 min, higher = more signal.

Molecules are shown by their SMILES. The source made the active and inactive calls.

NADPH oxidase 2 (Homo sapiens), sequence (P04839 whole entry, looked up): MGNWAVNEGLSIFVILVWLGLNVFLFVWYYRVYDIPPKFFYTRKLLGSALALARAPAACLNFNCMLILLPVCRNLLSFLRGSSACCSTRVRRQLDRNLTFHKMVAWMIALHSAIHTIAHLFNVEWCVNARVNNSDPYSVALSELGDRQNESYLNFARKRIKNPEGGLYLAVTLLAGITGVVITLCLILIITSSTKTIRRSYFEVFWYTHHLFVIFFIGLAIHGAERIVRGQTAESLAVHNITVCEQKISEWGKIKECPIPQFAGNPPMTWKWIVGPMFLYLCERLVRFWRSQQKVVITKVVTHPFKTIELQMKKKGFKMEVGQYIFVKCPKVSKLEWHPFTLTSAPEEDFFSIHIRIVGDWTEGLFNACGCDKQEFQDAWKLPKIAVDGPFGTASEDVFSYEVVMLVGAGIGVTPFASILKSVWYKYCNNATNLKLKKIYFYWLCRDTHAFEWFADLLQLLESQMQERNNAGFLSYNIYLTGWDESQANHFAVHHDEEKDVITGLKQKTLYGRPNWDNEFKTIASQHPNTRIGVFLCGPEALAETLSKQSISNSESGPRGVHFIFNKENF
NADPH oxidase 5 (Homo sapiens), sequence (Q96PH1 whole entry, looked up): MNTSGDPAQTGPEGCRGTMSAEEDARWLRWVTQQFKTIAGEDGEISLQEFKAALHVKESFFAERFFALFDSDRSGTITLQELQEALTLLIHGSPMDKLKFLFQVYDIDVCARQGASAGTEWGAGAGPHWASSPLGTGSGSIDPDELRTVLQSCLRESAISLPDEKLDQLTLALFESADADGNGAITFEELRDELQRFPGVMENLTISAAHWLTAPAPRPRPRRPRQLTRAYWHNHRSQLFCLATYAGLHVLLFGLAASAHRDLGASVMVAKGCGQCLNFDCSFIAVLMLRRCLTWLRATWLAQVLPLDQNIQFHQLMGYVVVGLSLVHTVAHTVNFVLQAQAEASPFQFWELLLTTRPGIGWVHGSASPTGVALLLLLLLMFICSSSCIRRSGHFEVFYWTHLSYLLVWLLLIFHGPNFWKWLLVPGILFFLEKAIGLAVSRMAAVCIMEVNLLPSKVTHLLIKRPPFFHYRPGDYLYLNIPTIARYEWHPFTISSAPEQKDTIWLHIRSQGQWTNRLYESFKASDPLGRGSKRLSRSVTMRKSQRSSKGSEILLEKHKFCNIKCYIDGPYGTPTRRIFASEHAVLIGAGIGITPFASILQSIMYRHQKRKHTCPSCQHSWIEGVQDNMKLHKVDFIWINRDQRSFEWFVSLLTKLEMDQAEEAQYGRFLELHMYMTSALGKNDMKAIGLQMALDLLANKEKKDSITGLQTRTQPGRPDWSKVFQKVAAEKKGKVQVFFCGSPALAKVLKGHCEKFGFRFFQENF
NADPH oxidase 4 (Homo sapiens), sequence (Q9NPH5 whole entry, looked up): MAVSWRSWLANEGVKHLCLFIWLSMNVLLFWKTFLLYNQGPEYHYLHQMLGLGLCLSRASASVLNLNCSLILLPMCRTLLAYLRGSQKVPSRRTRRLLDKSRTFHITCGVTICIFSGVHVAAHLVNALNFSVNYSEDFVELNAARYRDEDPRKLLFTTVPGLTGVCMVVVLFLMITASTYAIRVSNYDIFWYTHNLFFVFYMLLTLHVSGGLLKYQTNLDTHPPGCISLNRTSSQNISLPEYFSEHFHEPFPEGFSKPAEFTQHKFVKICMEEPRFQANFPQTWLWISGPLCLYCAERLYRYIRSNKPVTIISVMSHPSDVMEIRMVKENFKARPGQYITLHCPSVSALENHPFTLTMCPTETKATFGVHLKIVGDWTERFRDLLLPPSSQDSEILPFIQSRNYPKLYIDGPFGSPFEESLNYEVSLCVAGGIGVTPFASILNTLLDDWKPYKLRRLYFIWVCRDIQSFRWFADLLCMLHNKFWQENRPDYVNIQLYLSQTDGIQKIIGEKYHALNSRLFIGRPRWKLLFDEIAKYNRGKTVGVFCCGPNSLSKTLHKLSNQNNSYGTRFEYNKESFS

`CC(C)NC(=O)[C@@H]1c2ccccc2C(=O)N(Cc2ccccc2Cl)[C@H]1c1ccc(CO)cc1`: the z-score in assay [1] is 1.09 (inactive); in assay [3], 2.67 (inactive); in assay [4], 1.05 (inactive); in [5], 0.796 (inactive); in assay [6], 0.183 (inactive); in [7] it was -0.469. In addition, the z-score was -0.444 (inactive) in assay [8], 0.715 (inactive) in [9] and 0.376 in assay [10]. Moreover, the composite z-score in assay [2] worked out at 0.509.

As to `COCCOC(=O)N1C(=O)[C@@]2(c3cc(C#CCNC(N)=O)ccc31)[C@H](C(=O)N1CCN(c3ncccn3)CC1)[C@H]1C(=O)O[C@H](c3ccccc3)[C@H](c3ccccc3)N1[C@@H]2c1ccccc1OCCO`, the z-score in assay [1] is 1.07 (inactive); in assay [3] it was 2.72 (inactive); in assay [4], 1.32 (inactive); in assay [5], 0.749 (inactive); in assay [6], 0.883 (inactive); in assay [7] it was 0.915. The z-score in assay [8] is 1.99 (inactive); in assay [9], 0.756 (inactive); in assay [10], -1.08. The molecule also registered a composite z-score in assay [2] of 0.248.

Consider `[N-]=[N+]=Nc1ccccc1[C@@H]1OC(c2ccc(OCCCO)cc2)=N[C@]1(CCS(=O)(=O)c1ccccc1)C(=O)N1CCOCC1`, for which the z-score was 0.325 (inactive) in assay [1]; 30.4 (active) in assay [3]; 25.4 (active) in assay [4]; 0.736 (inactive) in [5]; 6.38 (inactive) in assay [6]; -0.444 in assay [7]. The figures for the z-score in assay [8], in [9] and in assay [10] were -1.54 (inactive), 1.47 (inactive) and 1.47, respectively. Moreover, the composite z-score in assay [2] was 0.701.

Take `COCCOC(=O)N1C(=O)[C@@]2(c3cc(C#CCNC(N)=O)ccc31)[C@H](C(=O)N1CCc3cc(OC)c(OC)cc3C1)[C@H]1C(=O)O[C@H](c3ccccc3)[C@H](c3ccccc3)N1[C@@H]2c1ccc(OCCO)cc1`: the z-score was 1.3 (inactive) in [1]; 3.93 (inactive) in assay [3]; 1.37 (inactive) in assay [4]; 0.695 (inactive) in assay [5]; 0.778 (inactive) in [6]; 0.412 in assay [7]. Further, the z-score in assay [8] is 0.825 (inactive); in assay [9], 0.869 (inactive); in assay [10], -0.0832. This molecule also displayed a composite z-score in assay [2] of -0.361.

With `O=C1OCCC/C=C\[C@H]2OC34C=CCN(Cn5nnc6ccccc65)C(=O)[C@H]3N(CCCCCO)C(=O)[C@@H]4C12` (stereo not given in full), the z-score is 0.246 (inactive) in assay [1]; 2.6 (inactive) in assay [3]; 0.0767 (inactive) in [4]; -0.212 (inactive) in assay [5]; 0.479 (inactive) in [6]; -0.339 in assay [7]. The z-score in [8] was 0.871 (inactive); in assay [9], -0.167 (inactive); in assay [10], 1.15. Besides, the composite z-score in assay [2] came out at 0.278.

Turning to `Cc1ccc(S[C@]2(C(=O)NCC(C)C)CC(=O)N(Cc3ccccc3Cl)[C@@H]2c2ccc(CO)cc2)cc1`, the z-score in [1] was -0.132 (inactive); in [3], 1.14 (inactive); in assay [4] it was 0.61 (inactive); in assay [5] it was -0.23 (inactive); in assay [6] it was 0.0839 (inactive); in assay [7] it was 0.534. For the same molecule, the results for the z-score in [8], in assay [9] and in [10] were -1.85 (inactive), 0.717 (inactive) and -0.393, respectively. In assay [2], this molecule displayed a composite z-score of -0.188.

Turning to `C=CCNC(=O)[C@@H]1[C@H]2C(=O)O[C@H](c3ccccc3)[C@H](c3ccccc3)N2[C@H](c2ccccc2OCCO)[C@@]12C(=O)Nc1ccc(C#CC3=CCCCC3)cc12`, the z-score was 1.51 (inactive) in assay [1]; 1.78 (inactive) in assay [3]; -0.144 (inactive) in assay [4]; -0.458 (inactive) in assay [5]; 0.0442 (inactive) in assay [6]; 2.36 in [7]. Further, the figures for the z-score in assay [8], in assay [9] and in assay [10] were 0.646 (inactive), -1.35 (inactive) and -4.4, respectively. The molecule further displayed a composite z-score in [2] of 0.454.

`CC(C)C[C@@H]1NC(=O)[C@@H]2C[C@H](C(=O)NCCCCCC[N+](C)(C)C)[C@H](c3ccc(O)cc3)N2C1=O`: the z-score in [1] was 0.55 (inactive); in assay [3] it was 3.47 (inactive); in [4], 0.637 (inactive); in [5] it was -1.96 (inactive); in assay [6], 0.227 (inactive); in assay [7], -0.274. Besides, the z-score in [8] is 0.994 (inactive); in assay [9], 0.763 (inactive); in assay [10] it was 0.75. In addition, the composite z-score in assay [2] is 0.127.

With `[N-]=[N+]=NCc1ccccc1[C@@H]1OC(c2ccc(OCCCO)cc2)=N[C@]1(Cc1ccccc1)C(=O)N1CCCCC1`, the z-score in [1] was 1.22 (inactive); in assay [3], 21.5 (active); in assay [4], 4.66 (inactive); in assay [5], 1.78 (inactive); in assay [6] it was 1.3 (inactive); in assay [7], -0.205. In addition, the values for the z-score in assay [8], in [9] and in assay [10] were -0.84 (inactive), 0.453 (inactive) and -1.26, respectively. In [2], this molecule displayed a composite z-score of 0.33.

For `COc1cc(CO)ccc1OC(C)=O`, the z-score in assay [1] is 1.48 (inactive); in assay [3] it was -0.92 (inactive); in assay [4], -1.73 (inactive); in assay [5], -0.798 (inactive); in [6], -2.47 (inactive); in assay [7] it was 1.03. Further, the z-score is -4.55 (inactive) in [8], -1.36 (inactive) in assay [9] and -0.667 in assay [10]. This molecule returned a composite z-score in assay [2] of -0.157.

Take `CCOC(=O)C1=CC[C@@H](c2ccccc2)N(S(=O)(=O)c2ccc(C)cc2)[C@H]1C(=O)OCC`: the z-score in assay [1] is -0.488 (inactive); in assay [3], 3.81 (inactive); in assay [4], 1.17 (inactive); in [5] it was -0.54 (inactive); in assay [6], 0.583 (inactive); in assay [7] it was -0.338. The z-score in [8] was 0.439 (inactive); in assay [9], -1.45 (inactive); in assay [10], -0.75. The molecule also registered a composite z-score in [2] of 0.632.

As for `CCCCCN1CC=CC23O[C@@H]4C=CCOC(=O)[C@@H]4[C@H]2C(=O)N(CCCO)[C@@H]3C1=O` (stereo not given in full), the z-score was 3.22 (inactive) in assay [1]; -0.322 (inactive) in assay [3]; -0.397 (inactive) in assay [4]; 0.993 (inactive) in assay [5]; -0.501 (inactive) in assay [6]; 0.724 in assay [7]. The z-score in assay [8] is -0.169 (inactive); in assay [9] it was -0.724 (inactive); in [10], -1.14. In assay [2], the composite z-score is -0.149.

On to `O=c1cccc(CCc2ccccc2)o1`, for which the z-score is -1.21 (inactive) in [1]; 1.83 (inactive) in assay [3]; 0.584 (inactive) in assay [4]; -0.13 (inactive) in assay [5]; 0.339 (inactive) in assay [6]; -0.467 in assay [7]. Also, the z-score in [8] is 0.378 (inactive); in assay [9], 0.12 (inactive); in assay [10] it was -0.339. In addition, the composite z-score in assay [2] was -0.15.
